Reference: PubChem BioAssay
“And” between values parts separate entries of the source, which are not always exact repeats. Equal values may be shown once. Inconclusive results are not listed. For part of these data: Measured potencies and affinities stand elsewhere. The source made the active and inactive calls. Unless noted, the rule behind the calls is not given here.

Assays:
[1] = polyglutamine-triggered caspase-3 activation inhibitors, cell-based (AID 1583); conditions: polyglutamine-induced caspase-3 activation, cell assay; stronger effect = higher value;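 tested at 10 µM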
[2] = suppressors of polyQ aggregation in yeast, 75Q-TubU reporter (AID 1593); conditions: Yeast 75Q polyglutamine aggregation reporter
[3] = rescue of polyQ-huntingtin neuronal dysfunction in worms, whole organism, C. elegans mechanosensory neurons, N-terminal huntingtin (AID 1599); conditions: touch response, stronger effect = higher value
[4] = inhibitors of mitochondrial cytochrome c release, biochemical, purified mitochondria (AID 1603); conditions: stronger effect = lower value;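 note: mouse liver mitochondria challenged with calcium chloride; signal normalized to the plate average as 100%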
[5] = inhibitors of polyQ protein aggregation (AID 1604); conditions: polyglutamine-induced protein aggregation inhibition assay; stronger effect = higher value; tested at 2.5 µM
[6] = enhancers of glutamate uptake in motor neurons, MN-1 cell line (AID 1612); conditions: MN-1 motor neuron cells, stronger effect = higher value;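 note: tested at 1 µM final; 0% = mean of DMSO vehicle wells on each plate; positive means more glutamate uptake than control and negative means less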
[7] = reducers of polyQ inclusions in PC12 cells, cell-based, NGF-treated PC12, GFPQ80 (AID 1614); conditions: PC12 NGF-treated GFP-polyQ80 inclusion reduction;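 note: lower means fewer inclusions and 0 means no inclusions at all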
[8] = suppressors of polyglutamine aggregation in yeast, 75Q-TubH (AID 1616); conditions: S. cerevisiae 75Q-TubH polyglutamine aggregation suppression; stronger effect = higher value
[9] = circadian clock period modulators, cell-based, LOPAC library, luminescence reporter (AID 2774); conditions: circadian reporter cells, at 7 µM, actives lie on both sides;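 note: values are relative to mean of DMSO wells on each plate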
[10] = hESC survival regulators, cell-based (AID 493140); conditions: human embryonic stem cell survival screen; stronger effect = higher value;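 note: cells exposed to compounds for four days before counting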
[11] = molecular target: ATP-dependent translocase ABCB1 (Homo sapiens) (UniProt P08183); test: MDR1 (ABCB1) efflux transporter inhibition, cell-based (AID 377; in the data active = fluorescence slope change above about 50%); conditions: MDR1-expressing cells, fluorescent substrate accumulation slope; stronger effect = higher value; concentration not given here
ATP-dependent translocase ABCB1 (Homo sapiens), sequence (P08183 whole entry, looked up): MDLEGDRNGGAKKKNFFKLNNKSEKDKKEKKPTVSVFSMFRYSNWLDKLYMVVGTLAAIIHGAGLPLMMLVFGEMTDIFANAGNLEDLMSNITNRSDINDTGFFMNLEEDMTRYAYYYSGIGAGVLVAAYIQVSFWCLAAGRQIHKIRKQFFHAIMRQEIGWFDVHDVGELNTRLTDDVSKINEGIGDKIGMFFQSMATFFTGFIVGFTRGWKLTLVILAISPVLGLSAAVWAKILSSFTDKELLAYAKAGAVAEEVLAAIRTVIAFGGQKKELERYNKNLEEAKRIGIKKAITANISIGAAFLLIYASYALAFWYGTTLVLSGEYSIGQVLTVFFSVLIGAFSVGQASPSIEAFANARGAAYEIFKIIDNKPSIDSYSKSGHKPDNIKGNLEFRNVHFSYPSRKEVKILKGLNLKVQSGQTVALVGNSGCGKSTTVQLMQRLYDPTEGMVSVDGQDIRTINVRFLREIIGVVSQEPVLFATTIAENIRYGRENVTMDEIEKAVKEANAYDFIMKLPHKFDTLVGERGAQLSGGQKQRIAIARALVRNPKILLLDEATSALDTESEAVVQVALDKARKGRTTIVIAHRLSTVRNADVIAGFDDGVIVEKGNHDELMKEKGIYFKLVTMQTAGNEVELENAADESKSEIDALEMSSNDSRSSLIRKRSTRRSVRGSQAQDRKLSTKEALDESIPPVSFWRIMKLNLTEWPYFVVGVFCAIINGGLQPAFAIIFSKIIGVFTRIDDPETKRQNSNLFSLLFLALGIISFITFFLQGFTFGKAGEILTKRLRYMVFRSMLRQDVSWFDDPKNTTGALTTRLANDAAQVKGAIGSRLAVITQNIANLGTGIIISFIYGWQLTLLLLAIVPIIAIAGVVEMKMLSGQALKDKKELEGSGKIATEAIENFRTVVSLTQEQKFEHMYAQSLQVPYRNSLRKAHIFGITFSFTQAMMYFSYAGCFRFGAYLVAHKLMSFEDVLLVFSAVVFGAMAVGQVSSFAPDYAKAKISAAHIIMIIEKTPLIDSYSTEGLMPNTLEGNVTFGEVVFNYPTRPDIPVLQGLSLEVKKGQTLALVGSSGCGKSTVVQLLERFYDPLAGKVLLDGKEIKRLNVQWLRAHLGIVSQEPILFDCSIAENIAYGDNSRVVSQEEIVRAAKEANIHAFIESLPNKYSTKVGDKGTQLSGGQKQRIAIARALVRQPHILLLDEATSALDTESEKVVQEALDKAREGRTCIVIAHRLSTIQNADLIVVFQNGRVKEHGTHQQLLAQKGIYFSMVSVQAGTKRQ

| Compound | inhibition [1] [%] | score [2] | rescue above control [3] | cytochrome c release ratio [4] | inhibition of aggregation [5] [%] | glutamate uptake change [6] [%] | inclusion score [7] | aggregation suppression score [8] | period change [9] | survival [10] | fluorescence slope change [11] |
| --- | --- | --- | --- | --- | --- | --- | --- | --- | --- | --- | --- |
| C[N+]1(CCCCC[N+]2(C)CCCC2)CCCC1 | -38.1 | 1.14 | 1.54 | 0.89 | 49 | 1.85 | 2 | 1.31 | 0.04 h (inactive) | 22.2 (inactive) | – |
| CCCOc1ccccc1-c1nc2n[nH]nc2c(=O)[nH]1 | -7.12 | 0.63 | 1.11 | 0.54 | 18.4 | -4.8 | 2 | 1.1 | -0.2 h (inactive) | 9.92 (inactive) | 11.9% (inactive) |
| CN(C)CCOC(=O)COc1ccc(Cl)cc1 | 6.84 | 1.08 | -6.72 | 0.96 | 83.1 | -7.05 | 2 | 1.56 | -0.09 h (inactive) | 8.75 (inactive) | -15.2% (inactive) |
| CN1CCN(CC(=O)N2c3ccccc3C(=O)Nc3cccnc32)CC1 | 9.26 | 1.57 | 18.8 | 1.27 | 63.5 | -10.6 | 2.5 | 1.19 | 0.09 h (inactive) | 8.33 (inactive) | – |
| COc1ccc(CN(CCN(C)C)c2ccccn2)cc1 | 17.1 | 1.86 | 23.5 | 0.92 | 12.7 | 0.17 | 2 | 1.48 | 0.06 h (inactive) | 21.9 (inactive) | 102% (active) |
| COc1ccc2[nH]cc(CCNC(C)=O)c2c1 | -10 | 1.34 | 0.33 | 0.49 | 46.1 | 7.67 | 2 | 1.76 | -0.21 h (inactive) | 15.4 (inactive) | – |
| NC(=O)c1ncn([C@@H]2O[C@H](CO)[C@@H](O)[C@H]2O)c1O | 7.18 | 1.36 | -8.77 | 0.91 | 49 | 20.3 | 2 | 0.757 | -0.05 h (inactive) | – | – |
| CCN(CC)CCNC(=O)c1cc(S(C)(=O)=O)ccc1OC | 6.97 | 1.47 | 10 | 5.94 | 79.2 | -0.98 | 2 | 1.49 | 0.15 h (inactive) | 16.2 (inactive) | 144% (active) |
| CN1CCC(=C2c3ccccc3CC(=O)c3sccc32)CC1 | 9.78 | 1.65 | 1.84 | 1.14 | 57.6 | 0.39 | 2 | 1.2 | -0.04 h (inactive) | 5.83 (inactive) | 20.2% (inactive) |
| Cc1cccc(C)c1OCC(C)N (stereo not given) | -1.28 | 1.39 | 0.83 | 0.86 | 45.1 | 6.77 | 2 | 1.44 | 0.025 h (inactive) | 21.7 (inactive) | 24.1% (inactive) |
| CC(=O)OCC1=C(C(=O)O)N2C(=O)[C@@H](NC(=O)CSc3ccncc3)[C@H]2SC1 | -8.64 | 1.04 | -6.1 | 1.02 | 71.9 | -2.14 | 2 | 1.12 | 0.035 h (inactive) | 1.83 (inactive) | 13.4% (inactive) |
| CN(C)[C@@H]1C(=O)C(C(N)=O)=C(O)[C@@]2(O)C(=O)C3=C(O)c4c(O)ccc(Cl)c4[C@@H](O)[C@H]3C[C@@H]12 | 13.2 | 0.8 | 0 | 2.6 | 27.8 | 0.55 | 0 | 0.533 | 0.065 h (inactive) | 2.92 (inactive) | 2.1% (inactive) |
| C=CCc1ccccc1OCC(O)CNC(C)C (stereo not given) | 3.86 | 1.39 | 6.88 | 1.44 | 14.3 | -6.27 | 2 | 1.42 | 0.15 h (inactive) | 7.25 (inactive) | 80.3% (active) |
| N[C@@H](Cc1ccc(O)c(O)c1)C(=O)O | -16.6 | 1.55 | 6.71 | 0.96 | 83.3 | -2.7 | 2 | 1.67 | 0.105 h (inactive) | 9.67 (inactive) | – |
| Cc1nnc(SCC2=C(C(=O)O)N3C(=O)[C@@H](NC(=O)Cn4cnnn4)[C@H]3SC2)s1 | 0.61 | 1.27 | 4.54 | 0.92 | 13.4 | 0.76 | 2 | 1.05 | -0.065 h (inactive) | 2.58 (inactive) | -6.8% (inactive) |
| O=c1c(O)c(-c2ccc(O)c(O)c2)oc2cc(O)cc(O)c12 | 24.5 | 1.53 | 8.75 | 1.04 | 87.3 | 12.9 | 1 | 1.03 | -0.025 h (inactive) | 4.17 (inactive) and 87 (inactive) | – |
| C#CCN(C)Cc1ccccc1 | 17 | 1.16 | 30.7 | 1.06 | 0 | -1.37 | 2 | 1.43 | 0.06 h (inactive) | 31.2 (inactive) | 71.9% (active) |
| CCCN(CCC)C(=O)C(CCC(=O)O)NC(=O)c1ccccc1 (stereo not given) | 14.9 | 1.14 | -3.65 | 1.15 | 68.3 | 11.9 | 1 | 1.2 | 0.02 h (inactive) | 19.6 (inactive) | – |
| CC[C@]12CCCN3CCc4c(n(c5ccccc45)C(=O)C1)[C@@H]32 | 11.5 | 1.49 | 15.2 | 1.06 | 76 | -6.74 | 2 | 1.73 | – | 2 (inactive) | 12.1% (inactive) |
| Cc1c(NC(=O)c2cccnc2)c(=O)n(-c2ccccc2)n1C | 13.7 | 1.39 | -0.65 | 0.9 | 85.9 | -15.2 | 2 | 1.3 | – | 16.6 (inactive) | 25.2% (inactive) |
| CC(C(=O)O)c1ccc(C(=O)c2cccs2)cc1 (stereo not given) | 7.38 | 0.92 | -0.97 | 1.35 | 91.6 | 15.6 | 2 | 0.589 | – | 6.67 (inactive) | 12.2% (inactive) |
| CCOc1ccc(NC(C)=O)cc1 | -10.9 | 0.84 | -2.44 | 0.87 | -59.3 | -13.8 | 1.5 | 0.296 | – | 8.75 (inactive) | 5.5% (inactive) |
| Nc1ccc(S(=O)(=O)NC(=O)c2ccccc2)cc1 | 20.3 | 1.2 | -4.53 | 0.95 | 47.9 | -23.6 | 2 | 1.16 | – | 3 (inactive) | 30% (inactive) |
